Screening results: PubChem BioAssay, several laboratories
dFosB activator: activators of mouse delta FosB homodimer | P13346 | purified delta FosB, TAMRA-CDK5 oligo fluorescence polarization; percent of positive-control signal above neutral wells | activation, % at 25 µM | actives 0.99% (n = 340,000);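 active = mean activation above about 17%, with every replicate also reaching it, limit read from the data, passing the limit was not always enough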
Target sequence (P13346 whole entry, looked up): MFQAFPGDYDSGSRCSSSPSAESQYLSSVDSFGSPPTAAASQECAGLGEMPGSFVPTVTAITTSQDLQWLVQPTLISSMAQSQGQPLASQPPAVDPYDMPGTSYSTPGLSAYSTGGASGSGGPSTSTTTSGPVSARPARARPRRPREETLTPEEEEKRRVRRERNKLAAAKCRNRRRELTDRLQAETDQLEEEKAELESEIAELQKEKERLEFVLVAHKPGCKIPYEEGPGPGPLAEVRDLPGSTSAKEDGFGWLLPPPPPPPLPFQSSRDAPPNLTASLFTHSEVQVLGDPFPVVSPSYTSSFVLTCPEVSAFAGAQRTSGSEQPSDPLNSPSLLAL
MPTP block: blocks calcium-induced mitochondrial swelling. actives 1.4% (n = 360,000). inhibition, % at 10 µM. isolated mouse mitochondria, Ca2+ swelling absorbance, 30 min. AID 602449;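 active = inhibition of 50% or more, scaled per plate between neutral and stimulator controls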;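 note: 0% = DMSO wells given calcium and 100% = 1 mM EGTA wells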
Platelet DG rel: modulates dense granule release in human platelets | inhibition, %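 (compounds screened at 7.5 µM in platelet-rich plasma)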 | human platelet-rich plasma, SFLLRN dense granule ATP release, luminescence | actives 0.22% (n = 300,000) | AID 1663;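 active = mean replicate score, as percent of positive control, at or above 50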
HSF1 activator: increases HSF-1 driven luciferase reporter signal. NIH3T3-HGL HSF-1 luciferase reporter, MG132, 8 h; 100% = twice DMSO control signal. actives 1.7% (n = 300,000). AID 504408. activation, % at 9 µM;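 active = mean replicate activation of at least 50% with a set share of replicates each reaching 50%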;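 note: 0% = median of the neutral control wells and 100% = twice that signal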
HSP90 inh: HSP90 refolding inhibition in rabbit reticulocyte lysate. AID 1789. inhibition, % at 5.6 µM. luciferase refolding luminescence, 3 h. actives 0.91% (n = 290,000);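 active = inhibition above the screen-wide mean plus 3 SD, computed separately per campaign, cut at about 16% in these data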;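 note: 0% = DMSO wells and 100% = 60 µM geldanamycin wells; inhibitors lower the luminescence because luciferase stays unfolded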
HSF1 inhib: HSF1 inhibition | NIH3T3-HGL HSE-luciferase, MG132-induced, luminescence 8 h; stronger effect = lower value | activity change, negative = inhibition, % at 7.5 µM (by protocol) | actives 0.77% (n = 300,000) | AID 2098;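 active = more than half of replicate wells show activity change below -50%, luminescence cut by over half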;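 note: luciferase reports HSF-1 transcriptional activity via heat shock element; 0% = median of DMSO wells and -100% = zero luminescence signal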
Rh123 counter: membrane potential counter-screen of mitochondrial pore inhibitors; shares compounds with MPTP block; isolated mitochondria, Rhodamine 123 fluorescence; inhibition, % at 10 µM; actives 78% (n = 5,000); AID 624504; in the data active = inhibition above about 22%;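 note: 0% = DMSO vehicle and 100% = positive control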
An asterisk follows results filed as active. Most compounds without a hit are left out; they make up all but 4.9% or so of the library.

Screening Cn1c(NCCN2CCCC2)nc2cc(-c3ccsc3)sc2c1=O returned MPTP block -3.0.
C#CCOCCOCCOCCNc1nc(N2CCN(C(=O)[C@H](CC(N)=O)n3cc(C(N)[C@H](C)CC)nn3)CC2)nc(N2CCN(C(=O)[C@H](CC(N)=O)n3cc(C(N)[C@@H](C)CC)nn3)CC2)n1 (stereo partly specified) was read as dFosB activator -8.4 and MPTP block -1.4.
`Cc1ccc(CC(=O)Nc2ccncc2)cc1` gave dFosB activator 2.9, MPTP block 84.2*, Platelet DG rel -8.7, HSP90 inh 0.3 and Rh123 counter 36.0*.
`CC1CCc2sc(C(=O)NCc3ccc(F)cc3)cc2C1` (stereo unspecified) gave dFosB activator -1.4, MPTP block 58.2*, Platelet DG rel -4.7, HSF1 activator 16.1, HSP90 inh 4.2, HSF1 inhib 5.9 and Rh123 counter 61.6*.
COc1ccccc1NC(=O)CSc1nncs1 was read as dFosB activator 0.2 and MPTP block -1.4.
For CCSCc1nnc(SCC(=O)Nc2ccc(OC)cc2)n1C the results were dFosB activator -1.0, MPTP block 0.8, Platelet DG rel 7.5, HSF1 activator -51.6, HSP90 inh 4.1 and HSF1 inhib -43.6.
Screening O=C1/C(=C\c2ccc(O)c(O)c2)SC(=S)N1Cc1ccccc1 returned dFosB activator -10.6, MPTP block 37.7, Platelet DG rel -11.0, HSF1 activator -9.3, HSP90 inh 1.1 and HSF1 inhib -1.3.
Cc1c(C(=O)N(CCO)Cc2ccccc2)oc2c(F)cccc12 was read as dFosB activator -1.8, MPTP block 0.2, Platelet DG rel 2.0, HSF1 activator 28.3, HSP90 inh 1.5 and HSF1 inhib 34.8.
`Cc1ccc2cc(CN(CCN(C)C)C(=O)Nc3ccc(Cl)cc3)c(=O)[nH]c2c1` gave dFosB activator 4.9, MPTP block 92.2*, Platelet DG rel 9.3, HSF1 activator 21.1, HSP90 inh 2.5, HSF1 inhib 3.4 and Rh123 counter 100.3*.
COc1ccc(-c2cc(C(=O)Nc3ccc(C)c(C)c3)no2)cc1 was read as dFosB activator 9.1, MPTP block 0.8, Platelet DG rel -1.8, HSF1 activator 4.4, HSP90 inh 4.0 and HSF1 inhib 3.1.
O=C(Nc1nc(-c2cccs2)c(C(=O)C(F)(F)F)s1)c1ccccc1 was read as dFosB activator 8.0, MPTP block 87.8*, Platelet DG rel -4.6, HSF1 activator 14.0, HSP90 inh 1.1, HSF1 inhib 7.9 and Rh123 counter 98.2*.
O=[N+]([O-])c1cc(Oc2cccnc2)cc([N+](=O)[O-])c1 was read as dFosB activator -4.5, MPTP block -2.0, Platelet DG rel 0.0, HSF1 activator -0.9, HSP90 inh 3.5 and HSF1 inhib 8.5.
For COc1ccc(-c2[nH]c(-c3ccc4c(c3)OCO4)nc2-c2ccccc2)cc1 the results were dFosB activator 7.2, MPTP block 95.1*, Platelet DG rel -4.1, HSF1 activator -22.6, HSP90 inh 4.3, HSF1 inhib -21.2 and Rh123 counter 70.3*.
O=[N+]([O-])c1ccc(N2CCN(c3ccccc3O)CC2)cc1 was read as dFosB activator -0.6, MPTP block 1.0, Platelet DG rel -0.2, HSF1 activator 29.1, HSP90 inh -0.8 and HSF1 inhib 3.5.
For COC(=O)c1cc(CSc2nc3ccccc3c(=O)n2C)oc1C the results were dFosB activator -18.4, MPTP block 84.2*, Platelet DG rel -0.8, HSF1 activator 17.6, HSP90 inh -0.5, HSF1 inhib 16.8 and Rh123 counter 93.4*.
Screening Cc1ccc(C)c(OCCC(=O)Nc2ccccc2C(=O)NC2CC2)c1 returned dFosB activator 2.8 and MPTP block -2.6.
`CC(C)OC(=O)c1ccc(NC(=O)CSc2nc3ncccc3[nH]2)cc1` gave dFosB activator -4.4, MPTP block 70.7*, Platelet DG rel -1.8, HSF1 activator 15.7, HSP90 inh -0.9, HSF1 inhib 9.8 and Rh123 counter 46.8*.
`O=C(OCc1cn([C@@H]2CN(Cc3cccs3)[C@@H](c3ccccc3)C[C@H]2O)nn1)c1ccccc1` gave MPTP block 0.1.
